Source: PubChem BioAssay (National Center for Advancing Translational Sciences (NCATS))
KCNH2 3.1 block: inhibitors of human KCNH2 3.1 potassium channel isoform. U2OS KCNH2 3.1, thallium flux FluxOr; active compounds read low. activity change, % (tested at about 1.8 µM). hit rate 0.95% among 340,000. AID 720553;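 active = maximum activity change below -70%; inconclusive = maximum activity change from -70% to -50%; inactive = maximum activity change above -50%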;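 also: thallium influx rate constant from kinetic fluorescence after stimulation buffer; % is scaled to controls: 0 for no effect and ±100 for the full control effect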
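Measured as rate of thallium-driven FluxOr signal in transduced U2OS cells carrying the 3.1 channel, read kinetically for 2 min upon stimulation; values are rate constants scaled to DMSO control wells.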
12-LOX inh: blocks human arachidonate 12S-lipoxygenase; P18054; purified 12hLO, xylenol orange hydroperoxide absorbance; Potency, µM (highest dose often 108 µM), inactives show top-dose activity change, negative = inhibition, usual class: inhibitors; hit rate 1.1% among 580,000; AID 1671190; also: potency is read from the fitted curve at half-maximal effect; % is scaled to controls: 0 for no effect and ±100 for the full control effect
Target sequence (P18054 whole entry, looked up): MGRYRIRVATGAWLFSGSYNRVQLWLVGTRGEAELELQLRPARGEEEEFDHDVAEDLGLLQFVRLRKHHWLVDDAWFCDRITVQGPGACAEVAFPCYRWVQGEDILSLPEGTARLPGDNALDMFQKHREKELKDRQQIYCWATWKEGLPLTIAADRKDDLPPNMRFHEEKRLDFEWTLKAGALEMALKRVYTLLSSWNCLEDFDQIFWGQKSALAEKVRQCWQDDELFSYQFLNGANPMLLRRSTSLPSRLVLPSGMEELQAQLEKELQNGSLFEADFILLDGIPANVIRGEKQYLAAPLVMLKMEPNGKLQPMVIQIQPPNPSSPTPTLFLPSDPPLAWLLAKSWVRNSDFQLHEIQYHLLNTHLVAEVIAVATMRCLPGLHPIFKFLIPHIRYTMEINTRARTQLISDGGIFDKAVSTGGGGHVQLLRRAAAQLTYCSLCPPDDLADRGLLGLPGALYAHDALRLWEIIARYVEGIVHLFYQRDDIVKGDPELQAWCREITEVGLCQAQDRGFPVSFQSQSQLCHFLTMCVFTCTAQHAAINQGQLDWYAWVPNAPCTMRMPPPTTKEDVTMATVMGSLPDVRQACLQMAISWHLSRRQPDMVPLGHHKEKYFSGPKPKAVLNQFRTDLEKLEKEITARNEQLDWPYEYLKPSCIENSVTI
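Purified human 12hLO (150 nM final) in 25 mM Hepes, 0.01% Triton X-100, pH 7.0 was preincubated 15 min at room temperature with compound. Then 40 uM arachidonic acid was added, 30 min. Hydroperoxide was read by Fe-XO absorbance ratio 573/405 nm.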
hERG WT inh: KCNH2 (human, wildtype) channel inhibition; Q12809; AID 720551; activity change, % at 1.84 µM; hit rate 0.37% among 340,000; U2OS, BacMam KCNH2, thallium flux FluxOr; active compounds read low;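 active = maximum activity change below -70%; inconclusive = maximum activity change between -70% and -50%; inactive = maximum activity change above -50%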; also: % is scaled to controls: 0 for no effect and ±100 for the full control effect
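U2OS cells were transduced with wild-type KCNH2 virus (2.03 x 10^8 / mL) for 4 h at room temperature, then cultured overnight at 37 C. Thallium flux was read with FluxOr dye. Rate constants were normalized to DMSO controls.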
A-T KAP1 phos: candidate therapy for ataxia-telangiectasia; F2112 A-T fibroblasts, KAP-1 phosphorylation AlphaLISA; neocarzinostatin DNA damage 30 min before lysis; Potency, µM (series often up to 57.5 µM), for the others: at the highest dose activation, actives largely listed as activators; hit rate 0.19% among 320,000; AID 485349; also: potency is read from the fitted curve at half-maximal effect; % of control where 0% means no effect; nearly all actives have a fitted effect of over 45% in size
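ATM-like activity read as KAP-1 phosphorylation via AlphaLISA donor/acceptor antibody pairs after lysis and 6 hr at 25C. Cells were ATM-null patient fibroblasts (F2112, hTERT), dosed 60 min, then exposed to the DSB inducer NCS for 30 min.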
An asterisk follows results filed as active; ? = inconclusive; nt = no result given; + = active, no number; ! = not confirmed by another sample; [ ] = dose if it differs, or a comment. Compounds with a hit are over-represented: about 1.8% of the library has one in this group of screens. Unless noted, calls follow the shape of the dose curve; as a rule, active = well fitted curve in the direction sought with a large enough effect; inconclusive = small, poorly fitted or top-dose-only effect, or another doubt; inactive = no such curve, though single readings can be large; an effect the other way counts as inactive or inconclusive.

SMILES | KCNH2 3.1 block | 12-LOX inh | hERG WT inh | A-T KAP1 phos
O=Cc1cccc2c1OCCO2 | nt | 7.08µM* | nt | nt
Cc1ccc(NC(=O)c2nn(-c3ccccc3)c(=O)c3ccccc23)cc1Cl | nt | 1.2% | nt | nt
C=CCNCc1ccc(Cl)cc1 | nt | -16.0% | nt | nt
CC(C)C(=O)N/N=C/C=C/c1ccccc1 | nt | 0.4% | nt | nt
Cc1ccc(S(=O)(=O)NCCc2ccccc2)cc1 | -8.0 | 42.6% | -1.5 | 1.1%
Cc1csc2nc(COC(=O)c3ccc(NC(=O)c4ccc(C(C)(C)C)cc4)cc3)cc(=O)n12 | nt | -1.6% | nt | nt
CC1=CC(C)(C)NC(=S)N1c1ccc(C)cc1C | 9.9 | -24.3% | -101.4* | -1.9%
COC(=O)c1c(C)sc(-c2c(-c3ccc(F)cc3)[nH]c3[nH]c(=O)[nH]c(=O)c23)c1O | nt | 44.7µM* | nt | nt
O=C(c1cc(-c2ccncc2)nc2ccccc12)N1CCN(C(=O)C2CC2)CC1 | nt | 8.6% | nt | nt
NNc1nc2ccc(Cl)cc2s1 | 17.9 | 7.08µM* | 0.8 | -4.8%
Cc1cccn2c(=O)c3cc(C#N)c(=NC(=O)c4ccccc4)n(Cc4ccco4)c3nc12 | -5.8 | 7.08µM* | -1.5 | nt
COc1ccc(-c2sc3ccc(OC)cc3c2C#Cc2cncn2C)cc1 | 3.8 | -4.5% | 0.0 | 28.2µM*
CCc1ccc(NC(=O)Nc2ccc3sc(NC(C)=O)nc3c2)cc1 | nt | 7.08µM* | nt | nt
COc1cccc(C(=O)NC(=S)Nc2ccc(N3CCCC3)cc2)c1 | -12.6 | ? | 1.6 | 0.2%
COc1ccccc1CN1CCCC(C(=O)N(C)Cc2ccccc2)C1 (stereo unspecified) | 16.1 | ? | 1.5 | -3.1%
O=C1NCc2ccccc2CC12CCN(Cc1ccc(Cl)cc1)C2 (stereo unspecified) | nt | 22.4µM* | nt | nt
Cc1ccc2c(c1C)NC(C)CC2C (stereo unspecified) | -9.7 | 4.47µM*! | -6.4 | 7.3%
COc1ccc(CCN(C)CC(O)COC(c2ccc(F)cc2)c2ccc(F)cc2)cc1OC (stereo unspecified) | -112.1* | ? | -144.0* | -2.9%
CCc1ccc(-c2[nH]c3c(c2-c2sc(C)c(C(=O)OC)c2O)c(=O)n(C)c(=O)n3C)cc1 | nt | -12.2% | nt | nt
CSc1ccccc1NC(=O)c1ccc(F)c(F)c1 | nt | -10.2% | nt | nt
c1ccc(-n2c3ccccc3c3ccccc32)cc1 | -11.5 | 259.3% | -8.0 | 25.1µM*
CC1(NC(=O)CSc2nc(CN3CCOCC3)nc3ccccc23)CCS(=O)(=O)C1 (stereo unspecified) | nt | -17.8% | nt | nt
O=C(COC(=O)c1ccc(-n2cnnn2)cc1)c1ccc(Br)cc1 | -83.2* | -15.8% | ? | 4.5%
O=C(N/N=C/c1ccc(O)cc1)/C(=C/c1ccccc1)CCO | -88.2* | 22.2% | -3.4 | -2.8%
COc1ccc(C(=O)NC2CC2)cc1OC1CCN(Cc2ccc(F)cc2Cl)CC1 | -93.5* | 2.9% | -75.0* | nt
SMILES | KCNH2 3.1 block | 12-LOX inh | hERG WT inh | A-T KAP1 phos
COc1cccc(CNC(=O)N2CCc3sccc3C2)c1 | nt | -2.9% | nt | nt
Oc1ccc(/C=N/N2CCN(C3c4ccccc4-c4ccccc43)CC2)cc1 | 1.0 | -7.9% | -15.9 | 25.4%
Cc1ccc(NC2=C(Cl)C(=O)OC2OC(=O)c2ccc(C)cc2)cc1 (stereo unspecified) | ? | 7.94µM* | ? | 3.3%
Cc1cccc(NC(=O)c2cc(S(=O)(=O)N3CCCC3)cn2C)c1 | -2.4 | 48.2% | 0.0 | -4.5%
CC1=C(C(=O)OCc2ccccc2)C2(C(=O)Nc3ccc(Br)cc32)C(C(=O)OCc2ccccc2)=C(N)O1 (stereo unspecified) | nt | -27.1% | nt | nt
C/C(=N\Nc1c(F)c(F)c(Br)c(F)c1F)c1ccncc1 | 19.6 | 77.5% | -0.8 | 14.5%
COc1ccc(NS(=O)(=O)c2cc(C(=O)N3CCCCCC3)cs2)c(OC)c1 | nt | -0.2% | nt | nt
COc1ccccc1C(=O)Nc1ccc([C@H]2OCC(=O)N(Cc3cccnc3)[C@@H]2CO)cc1 | nt | 7.9% | nt | nt
CN(C)c1ccc2nc3ccc(=[N+](C)C)cc-3sc2c1 | -5.7 | ? | 0.1 | 11.2µM*
OCC1(Cc2ccc(Cl)cc2)CCN(CC2CC=CCC2)CC1 (stereo unspecified) | -72.1* | 28.1% | 36.4 | -5.3%
CCN(C(=O)c1cc2sc3ccccc3c2s1)c1ccccc1 | nt | 7.94µM* | nt | nt
CCOC(=O)c1ccc(NC(=O)c2c(NCc3sccc3C)sc3c2CCCCC3)cc1 | nt | 11.2µM* | nt | nt
CCOc1ccc(CN2CCN(Cc3cccc4c3OCO4)CC2CCO)cc1 (stereo unspecified) | -23.4 | -8.5% | -1.1 | -2.0%
COC(=O)c1cc2c(c3c4ccccc4n(S(=O)(=O)c4ccc(OC)cc4)c13)C(=O)N(Cc1ccco1)C2 | nt | 39.8µM* | nt | nt
Cn1c(=O)n(C)c2cc([N+](=O)[O-])c(N3CCN(C(=O)c4ccccc4Cl)CC3)cc21 | -14.1 | 6.8% | -0.7 | -0.6%
CC(Sc1cccc2cccnc12)C(=O)NC(=O)NC(C)(C)C (stereo unspecified) | nt | 12.6µM* | nt | nt
c1coc(-c2nnc([C@H]3CCN(Cc4cccs4)C3)o2)c1 | nt | 11.4%[176 µM] | nt | nt
N=c1n(CC(=O)c2ccc([N+](=O)[O-])cc2)c2ccccc2n1Cc1ccccc1 | -74.8* | ? | 7.1 | 6.3%
O=C(CSc1nnc(-c2ccco2)c(-c2ccco2)n1)c1ccccc1 | -5.2 | 28.2µM* | -4.6 | 1.8%
N#C/C(=C\c1cc(Br)c(Br)o1)c1nc2ccccc2[nH]1 | nt | 11.2µM* | nt | nt
COCCNC(=S)N/N=C(\C)c1ccc(Cl)c(Cl)c1Cl | 6.0 | 39.8µM* | 2.0 | 5.3%
CN1c2cc(C(=O)Nc3cccc(C#N)c3)ccc2C(=O)N2CCCCCC21 (stereo unspecified) | nt | -0.8% | nt | nt
COc1cccc(-n2sc3c(c2=S)-c2cc(OC)ccc2NC3(C)C)c1 | nt | ? | -2.2 | -0.7%
O=C(NCCN1CCC(n2c(=O)[nH]c3cc(Cl)ccc32)CC1)c1ccc(F)cc1 | nt | 39.8µM* | nt | nt
CCN(CC)S(=O)(=O)c1ccc(N2CCOCC2)c(NS(=O)(=O)c2ccc(C)cc2)c1 | 19.9 | 16.3% | 0.9 | 0.1%
SMILES | KCNH2 3.1 block | 12-LOX inh | hERG WT inh | A-T KAP1 phos
Cc1ccc(N2C(=O)CC(N3CCN(c4ccc(F)cc4)CC3)C2=O)c(C)c1 (stereo unspecified) | 11.3 | 17.0% | 3.7 | -1.3%
COc1ccc(N2CCN(c3ncnc4scc(-c5ccccc5)c34)CC2)cc1 | -22.5 | -5.1% | 3.7 | -7.7%
COC(=O)c1sc2ncccc2c1OCc1c(Cl)cccc1Cl | -0.1 | 39.8µM* | 0.0 | -4.8%
COc1ccccc1/C=C(/C(=O)OCC(=O)Nc1cc(C)ccc1C)c1ccccc1 | -2.6 | -8.2% | + | -5.4%
O=[N+]([O-])c1cc(S(=O)(=O)Nc2ccccc2)ccc1Nc1ccccc1 | 10.3 | -10.6% | -0.5 | nt
Cc1ccc(-c2ccc(/C=C3\SC(N4CCOCC4)=NC3=O)o2)cc1 | -2.9 | 35.5µM* | -6.1 | 2.2%
